Where “and” joins values, the source holds several entries; their conditions need not be identical. Identical values can stand only once. Inconclusive results are not listed. The source holds several records for some structures; these can differ, active in one and inactive in another. Calls of active or inactive are those of the source. How the source made its calls: active means hit-call score of the fitted dose curve at least 0.9, where 1 is the maximum; inconclusive means response in the unintended direction; inactive means score below 0.9.
The molecules below were run against Cellular tumor antigen p53 (Homo sapiens) (UniProt P04637) (assay: TOX21_p53_BLA_p2_ratio: Tox21 HCT-116 p53 Agonism Beta-lactamase Assay, Ratio, Phase 2 (AID 2283592)).
Excerpt: TOX21_p53_BLA_p2 is a cell-based, single-readout assay that uses HCT116, a human intestinal cell line, […] in a 1536-well plate.TOX21_p53_BLA_p2_ratio is an assay readout measuring reporter gene via receptor activity and designed using inducible reporter (beta lactamase induction) detected with GAL4 b-lactamase reporter gene. The signal is derived from the ratio of cleaved (ch2) to uncleaved (ch1) reporter gene substrate used as the measure of target activity.Data from the assay component TOX21_p53_BLA_p2_ratio was analyzed into 1 assay endpoint. This assay endpoint, TOX21_p53_BLA_p2_ratio, was analyzed in the positive analysis fitting direction relative to DMSO as the negative control and baseline of activity. Using a type of inducible reporter, gain-of-signal activity can be used to understand changes in the reporter gene as they relate to the gene TP53. Furthermore, this assay endpoint can be referred to as a primary readout, because this assay has produced multiple assay endpoints and this ratio serves a reporter gene function to understand target activity. To generalize the intended target to other relatable targets, this assay endpoint is annotated to the DNA binding intended target family, where the subfamily is tumor suppressor.
Thawing Method: Place 14 mL of pre-warmed thaw medium into a 15 mL of conical tub. Remove the vial of cells to be thawed from liquid nitrogen and thaw rapidly by placing at 37C in a water bath with gentle agitation for 1-2 minutes. Decontaminate the vial by wiping with 70% ethanol before opening in a biological safety cabinet. Transfer the vial contents drop-wise into 14 mL of thaw medium in a sterile 15-mL conical tub. Centrifuge cells at 900 rpm for 4 minutes and resuspend in thaw medium. Transfer contents to the T75 tissue culture flask containing Thaw Medium and place flask in a humidified 37C/5% CO2 incubator. Switch to growth medium at first passage.Propagation Method: Aspirate medium, rinse once in DPBS, add 0.25% Trypsin/EDTA and swirl to coat the cell evenly. Add an equal volume of Growth Medium to inactivate Trypsin after 2-3 minutes incubation at 37C. Centrifuge cells at 900 rpm for 4 minutes and resuspend in growth medium. Cell should be passage or fed at least twice a week.Assay Protocol: Harvest cells from culture in growth medium and resuspend in assay medium. 2.2 Dispense 4000 cells/5 uL/well into 1536-well black/clear bottom plates using a Multidrop dispenser. After the cells were incubated at 37C for 5 hours, 23 nL of compounds dissolved in DMSO were transferred to the assay plate by a PinTool resulting in a 217-fold dilution. Incubate the plates for 16 hours at 37C, 5% CO2. Add 1 uL of 6X LiveBLAzer FRET B/G (CCF4-AM) Substrate Mixture to each well using a BioRAPTR dispenser and incubate the plates at room temperature for 2 hours. Measure fluorescence intensity at 460 and 530 nm emission and 405 nm excitation by an Envision detector. Data is expressed as the ratio of 460nm/530nm emissions. Add 4 uL of Cell-titer Glo to each well using BioRAPTR and incubate the plates at room temperature for 2 hours. Measure fluorescence intensity by a VewLux plate reader.

Chain of Cellular tumor antigen p53 (Homo sapiens) (P04637 whole entry, looked up, the tested form may be a part): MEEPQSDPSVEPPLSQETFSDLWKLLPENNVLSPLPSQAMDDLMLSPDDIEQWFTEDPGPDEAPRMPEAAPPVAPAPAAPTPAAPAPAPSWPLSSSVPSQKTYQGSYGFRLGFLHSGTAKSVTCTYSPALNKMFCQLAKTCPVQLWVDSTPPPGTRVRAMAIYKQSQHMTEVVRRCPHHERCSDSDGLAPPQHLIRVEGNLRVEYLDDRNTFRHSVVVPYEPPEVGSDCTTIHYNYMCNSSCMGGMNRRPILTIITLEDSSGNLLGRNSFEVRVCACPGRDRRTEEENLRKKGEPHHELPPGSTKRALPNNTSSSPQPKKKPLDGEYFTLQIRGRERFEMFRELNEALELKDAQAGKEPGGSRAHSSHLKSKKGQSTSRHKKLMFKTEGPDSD

Row | SMILES | outcome | AC50
1 | C=CC1(C)OC(=O)N(c2cc(Cl)cc(Cl)c2)C1=O (stereo not given) | inactive | 
2 | CCOc1cc(Oc2ccc(C(F)(F)F)cc2Cl)ccc1[N+](=O)[O-] | inactive | 
3 | CS/C(C)=N/OC(=O)N(C)SN(C)C(=O)O/N=C(\C)SC | inactive | 
4 | O=C(O)c1nc(Cl)ccc1Cl | inactive | 
5 | CCNc1nc(Cl)nc(NC(C)C)n1 | inactive | 
6 | O=C(O)COc1nc(Cl)c(Cl)cc1Cl | inactive | 
7 | CC(Oc1ccc(Cl)cc1Cl)C(=O)O (stereo not given) | inactive | 
8 | C=CCC1=C(C)C(OC(=O)C2C(C=C(C)C)C2(C)C)CC1=O (stereo not given) | inactive | 
9 | CCON=C(CC)C1=C(O)CC(c2c(C)cc(C)cc2C)CC1=O (stereo not given) | inactive | 
10 | O=C(Nc1ccccc1)Nc1ccnc(Cl)c1 | inactive | 
11 | CC1=C(C(=O)Nc2ccccc2)SCCO1 | inactive | 
12 | OC(c1ccc(Cl)cc1)(c1cncnc1)c1ccccc1Cl (stereo not given) | inactive | 81.5 µM (active)
13 | CCCCNC(=O)OCC#CI | inactive | 67 µM (active)
14 | COC(=O)c1ccccc1C(=O)OC | inactive | 
15 | COc1cnc(OC)n2nc(NS(=O)(=O)c3c(OCC(F)F)cccc3C(F)(F)F)nc12 | inactive | 
16 | CCCCOC(=O)c1ccccc1C(=O)OCCCC | inactive | 
17 | COC(=O)C(C)Oc1ccc(Oc2ccc(Cl)cc2Cl)cc1 (stereo not given) | inactive | 
18 | CON(C)C(=O)Nc1ccc(Cl)c(Cl)c1 | inactive | 
19 | CC(C)Oc1cc(-n2nc(C(C)(C)C)oc2=O)c(Cl)cc1Cl | inactive | 

Row | SMILES | outcome | AC50
20 | N#Cc1nn(-c2c(Cl)cc(C(F)(F)F)cc2Cl)c(N)c1S(=O)C(F)(F)F (stereo not given) | inactive | 
21 | CCc1nn(C)c(C(=O)NCc2ccc(C(C)(C)C)cc2)c1Cl |  | 0.0232 µM (active)
22 | CNC(=S)S | inactive | 
23 | CN(C)C(=S)SSC(=S)N(C)C | inactive | 33 µM (active)
24 | C#CCOS(=O)OC1CCCCC1Oc1ccc(C(C)(C)C)cc1 (stereo not given) |  | 2.65 µM (active) and 1.54 µM (active)
25 | CC1COC(Cn2cncn2)(c2ccc(Oc3ccc(Cl)cc3)cc2Cl)O1 (stereo not given) |  | 21.4 µM (active)
26 | Fc1ccc(Oc2ccnc3cc(Cl)cc(Cl)c23)cc1 |  | 79.3 µM (active)
27 | COc1nc(NC(C)C)nc(NC(C)C)n1 | inactive | 
28 | CCOC(=O)CC(SP(=S)(OC)OC)C(=O)OCC (stereo not given) | inactive | 
29 | CCCCC(CC)COC(=O)c1ccccc1C(=O)OCC(CC)CCCC (stereo not given) | inactive | 
30 | COC(=O)C=C(C)OP(=O)(OC)OC | inactive | 
31 | CC(C)C1(C)N=C(c2nc3ccccc3cc2C(=O)O)NC1=O (stereo not given) | inactive | 
32 | CCCC1COC(Cn2cncn2)(c2ccc(Cl)cc2Cl)O1 (stereo not given) | inactive | 
33 | COc1ccc(C(c2ccc(OC)cc2)C(Cl)(Cl)Cl)cc1 | inactive | 
34 | C=CCC1=C(C)[C@@H](OC(=O)[C@@H]2[C@@H](C=C(C)C)C2(C)C)CC1=O | inactive | 
35 | COP(=S)(OC)Oc1nc(Cl)c(Cl)cc1Cl | inactive | 
36 | Oc1ccccc1-c1ccccc1 | inactive | 
37 | N#Cc1cc(Br)c(O)c(Br)c1 |  | 40 µM (active) and 56 µM (active)

From PubChem BioAssay (EPA / NIEHS)
